Screening results from PubChem BioAssay.
Rows were chosen to be rich in hits. Some 2.9% of all compounds tested hit in one or more screens of this group.
B2AR arrestin – qHTS assay of beta-arrestin-biased ligands of beta2-adrenergic receptor. Potency, µM (highest dose often 46.1 µM), for inactives: at the highest dose activation, hits mostly activators. beta-arrestin recruitment to beta2AR, cell-based reporter. Beta-2 adrenergic receptor (Homo sapiens), P07550. AID 492947, 2010. 330,000 tested, 0.02% active;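 further: potency means the concentration at half of the fitted maximal effect; 0% = DMSO controls and full agonism = EC100 isoproterenol or metaproterenol; nearly all actives have a fitted effect of over 65% in size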
DRD3 agonist – qHTS of D3 Dopamine Receptor Agonist: qHTS; D(3) dopamine receptor (Homo sapiens), P35462; D3R DiscoveRx beta-arrestin cells, luminescence, 90 min; max activation, %; 410,000 tested, 0.58% active; in the data active means max activation above about 30%; further: 0% is about no effect
Target sequence (P35462 whole entry, looked up): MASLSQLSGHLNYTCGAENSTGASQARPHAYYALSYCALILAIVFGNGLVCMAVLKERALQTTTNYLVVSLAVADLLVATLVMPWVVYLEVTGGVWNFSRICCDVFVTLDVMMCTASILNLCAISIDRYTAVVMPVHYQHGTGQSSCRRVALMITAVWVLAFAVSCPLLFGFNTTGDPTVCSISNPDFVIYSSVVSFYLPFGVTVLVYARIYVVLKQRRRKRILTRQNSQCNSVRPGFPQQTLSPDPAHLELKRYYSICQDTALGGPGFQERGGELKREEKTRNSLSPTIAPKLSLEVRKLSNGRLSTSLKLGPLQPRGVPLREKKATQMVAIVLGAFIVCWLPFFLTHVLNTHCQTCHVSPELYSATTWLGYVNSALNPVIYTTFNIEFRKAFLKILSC
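Cells at 1500/well, incubated overnight, then treated with pinned compounds (dopamine as control) for 90 min at 37 degrees C. DiscoveRx reagent added for 30 - 60 minutes at room temperature; luminescence read.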
D3 antag – qHTS of D3 Dopamine Receptor Antagonist: qHTS. D3R cells, DiscoveRx beta-arrestin luminescence, antagonist mode; hits give low values. max response, negative = inhibition, %. 360,000 tested, 2.5% active; in the data active means max response below about -50%; inconclusive means no clear call, values can overlap the other calls; further: on the % scale 0 is the no-effect control and ±100 the full control effect
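Cells expressing the human receptor were seeded at 1500 cells/well, incubated overnight at 37 degrees C in 5% CO2, then exposed to library compounds with dopamine controls for 90 minutes at 37 degrees C before luminescent detection.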
IDH1 R132H inh – qHTS for Inhibitors of mutant isocitrate dehydrogenase 1 (IDH1): qHTS; Potency, µM (series often up to 76.6 µM), inactives show at the top dose activity change, negative = inhibition, usual class: inhibitors; 390,000 tested, 0.093% active; Isocitrate dehydrogenase [NADP] cytoplasmic (Homo sapiens), O75874; AID 602179, 2012; IDH1-R132H enzyme, NADPH consumption, diaphorase/resazurin fluorescence; further: potency means the concentration at half of the fitted maximal effect; on the % scale 0 is the no-effect control and ±100 the full control effect; nearly all actives have a fitted effect of over 65% in size
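IDH1-R132H (0.5 ug/mL dispensed) in pH 7.5 Tris buffer was preincubated 30 min with compound, then given a substrate mix of 0.016 mM NADPH and 2 mM alpha-KG for 80 min at room temperature; remaining NADPH was read by diaphorase/resazurin fluorescence.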
a7 integrin act – qHTS for Activators of Integrin-Mediated Alleviation for Muscular Dystrophy; alpha7betagal myoblasts, beta-gal FDG fluorescence, 48 h; Potency, µM (series often up to 38.3 µM), inactives show at the highest dose activation, most hits filed as activators; 350,000 tested, 0.064% active; AID 624291, 2012;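 further: potency means the concentration at half of the fitted maximal effect; 100% = response of the positive control SU9516; nearly all actives have a fitted effect of over 60% in size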
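Alpha7betagal+/- myoblasts (passage 13) were plated 16-24 hr, then exposed to compounds (1:260 dilution of DMSO stock) for 48 hours at 37C. After MPER lysis, β-galactosidase reporter activity was read as FDG fluorescence (ex 480/em 540) after 30 minutes.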
The depositor's hits bear a star; ? = inconclusive; nt = no result shown; [ ] = dose if it differs, or a comment. Unless noted, the call rests on the fitted dose curve; in most records, active means well fitted curve in the direction sought with a large enough effect; inconclusive means small, poorly fitted or top-dose-only effect, or another doubt; inactive means no such curve, though single readings can be large; an effect the other way counts as inactive or inconclusive.

SMILES	B2AR arrestin	DRD3 agonist	D3 antag	IDH1 R132H inh	a7 integrin act
COC(=O)c1cccc2c1NC(=O)C2=O	-0.2%	-13.7	-74.9*	0.0%	-56.8%
COc1ccccc1C(CC(=O)Nc1ccc(C)c(C)c1)c1ccc(OC(C)C)cc1 (configuration not stated)	-0.4%	6.6	-1.9	-2.8%	-9.4%
Cc1cc(=O)[nH]c(N=N/C(=N/Nc2ccccc2C)c2ccccc2)n1	-0.5%	-3.1	?	3.8%	-2.3%
COC(=O)[C@H](C(C)C)N(Cc1ccccc1)S(=O)(=O)CCN1CCCC1	-2.9%	-38.7	-59.5*	-1.4%	0.0%
CCCS(=O)(=O)N1CCCC(C(=O)NCCc2ccc(Cl)cc2)C1 (configuration not stated)	0.0%	-7.6	-63.1*	4.7%	-11.2%
CCOc1ccc(CNC(=O)CN2N=C(c3ccccc3)CCC2=O)cc1OC	nt	49.5*	nt	13.9%	nt
C/C=C(\C)CN1CCN(c2ccccc2)CC1	0.0%	-6.8	-71.2*	12.7%	7.7%
CN[C@@H]1[C@@H](O)[C@@H](O[C@@H]2[C@@H](O)[C@H](OC3OC(CN)=CCC3N)[C@@H](N)C[C@H]2N)OC[C@]1(C)O (some centres not stated)	nt	-6.9	nt	nt	nt
Oc1ccc(Nc2nc(N3CCCC3)c3ccccc3n2)cc1	-1.4%	-1.2	-70.6*	-2.2%	-57.0%
CCN1C(=O)C(Cc2nc3ccccc3c(=O)n2-c2ccccc2)c2cc(Br)ccc21 (configuration not stated)	nt	-5.4	nt	nt	nt
Cc1ccc(S(=O)(=O)/N=C2\C=C(Nc3ccc(O)cc3)C(=O)c3ccccc32)cc1	0.0%	-12.9	-94.0*	18.5%	-61.6%
O=C(NC(c1ccc(Cl)cc1)c1cnccn1)C1CCN(CCCc2ccccc2)CC1 (configuration not stated)	nt	-17.6	-1.2	nt	nt
CS(=O)(=O)N(CC(=O)N1CCOCC1)c1ccccc1	-0.6%	0.5	11.7	10.6%	-30.5%
O=C(O)Cn1nnnc1SCC(=O)Nc1ccccc1F	-0.3%	-2.8	11.6	0.8%	22.8%
COC(=O)c1nc(NC(=O)c2ccc(Br)cc2)n[nH]1	nt	5.3	-8.4	2.5%	9.3%
CCS/C(N)=N/N=C/c1cc(C)ccc1O	-0.2%	-6.2	-52.9*	4.2%	8.3%
CCn1cc(Cl)c(C(=O)Nc2ccccc2C(N)=O)n1	-0.5%	47.6*	-20.0	20.2%	11.9%
COc1ccc(/C=C2/CSC/C(=C/c3ccc(OC)c(OC)c3)C2=O)cc1OC	nt	0.8	-50.2*	3.4%	-58.1%
O=C(CSc1nc2c(oc3ccccc32)c(=O)[nH]1)Nc1cccc(Cl)c1	nt	2.7	nt	-13.8%	nt
COc1ccccc1N1CCN(CC(O)COc2ccc3c(c2)CCC3)CC1 (configuration not stated)	0.3%	-4.7	-66.7*	1.6%	-23.0%
Cn1ccnc1SCC(=O)Nc1cccc(C(F)(F)F)c1	0.2%	-12.7	-10.5	3.1%	18.4%
COc1cc(N2C(=O)C=CC2=O)ccc1N1C(=O)C=CC1=O	nt	-29.7	-67.9*	2.3%	-39.7%
O=C(NC(c1ccc(F)cc1)c1ccc2ccccc2n1)C1CCN(Cc2ccc3ccccc3n2)CC1 (configuration not stated)	nt	-15.5	-53.0*	nt	nt
CCN1CCN(c2cc(SC(C)C)nc(-c3ccc(OC)cc3)n2)CC1	0.4%	-23.2	-64.9*	2.6%	-44.0%
Cc1ccc(OCc2n[nH]c(=S)n2-c2ccc(Cl)cc2)cc1	0.3%	-9.8	-22.6	1.7%	3.0%
SMILES	B2AR arrestin	DRD3 agonist	D3 antag	IDH1 R132H inh	a7 integrin act
OC(CN1CCN(c2ccccc2)CC1)c1c[nH]c2ccccc12 (configuration not stated)	-0.9%	-8.0	-54.3*	4.3%	-18.3%
CC(C)(C)c1ccc(C(CC(=O)O)NC(=O)C23CC4CC(CC(C4)C2)C3)cc1 (configuration not stated)	0.6%	1.5	1.6	4.3%	6.5%
CC1=CC(C)[C@H](/C=N/n2c(=O)[nH]c3c([nH]c4ccc(Br)cc43)c2=O)C(C)C1 (some centres not stated)	0.1%	3.5	-66.5*	4.3%	0.0%
CCOC(=O)c1c(C)[nH]c(C(=O)OC/C(O)=C(\C#N)c2nc3ccccc3[nH]2)c1C	0.0%	-1.2	-52.3*	9.3%	6.0%
CCCCN(C)C(=O)c1nc2ccccn2c1CNCCCn1ncc2ccccc21	-0.4%	-13.9	-76.7*	-14.7%	-12.4%
Cc1ccc(S(=O)(=O)N2CCC(C)CC2)cc1	-0.2%	7.7	4.5	4.1%	10.2%
Cc1ccccc1CN1CCN(C/C=C/c2ccccc2)CC1	-0.2%	-40.6	-191.9*	0.0%	-21.4%
COc1ccccc1C(NC(=O)C1CCN(CCOc2ccc(Cl)cc2Cl)CC1)c1ccccn1 (configuration not stated)	nt	-12.9	?	nt	nt
COc1cc(Cl)cc(/C=C/c2ccc3cccc(O)c3n2)c1OC	0.2%	-1.1	-93.7*	10.6%	-13.7%
O=[N+]([O-])c1ccc(Cl)c(/C=N/N2CCN(Cc3ccccc3Cl)CC2)c1	0.1%	-26.3	-51.4*	2.3%	6.7%
COc1ccc2[nH]c3c(c2c1)CCN1C(=O)C(CC(=O)NCCN2CCOCC2)C[C@H](C(=O)N2CCCCC2)[C@@]31CCc1ccccc1 (some centres not stated)	-0.5%	30.3*	-9.2	-9.5%	-4.9%
Oc1ccc(-c2c(-c3ccsc3)sc3ccccc23)cc1	-1.8%	36.3*	39.2	-8.9%	-15.0%
COc1nccnc1NS(=O)(=O)c1ccc(NC(=S)NC(=O)c2ccccc2)cc1	-1.0%	-5.4	?	0.7%	1.6%
O=S(=O)(Nc1ccc(C(F)(F)F)cc1)c1ccc2c(c1)OCCO2	nt	8.4	nt	-3.9%	nt
CN1/C(=C\C=C2/SC(=S)NC2=O)C(C)(C)c2ccccc21	0.4%	-8.2	-53.0*	-5.3%	-39.0%
CC1=C(c2ccc(Cl)cc2)S(=O)(=O)N=C1N1CCN(c2cccc(C(F)(F)F)c2)CC1	nt	7.0	nt	-10.9%	nt
CCOC(=O)N1CCC(N2CCN(c3ccccc3)CC2)CC1	1.9%	35.3*	7.8	1.3%	-37.0%
Cn1c(=O)c2cc(C(=O)Nc3cccc(C#N)c3)sc2c2ccccc21	nt	4.4	nt	0.0%	nt
CC1CCc2c(sc3nnn(CCCCOc4ccc(Cl)cc4)c(=O)c23)C1 (configuration not stated)	nt	-7.1	nt	nt	nt
CCOC(=O)c1cc(-c2ccc(/C=N\n3cnnc3)o2)ccc1Cl	-0.1%	2.4	9.0	0.1%	16.2%
CCOC(=O)[C@@H](CCc1ccccc1)N[C@H](C)C(=O)N1[C@H](C(=O)O)C[C@@H]2CCC[C@@H]21	-0.8%	-19.8	-53.9*	-7.0%	nt
CN(C)C(CNC(=O)c1cccc(S(=O)(=O)N2CCN(c3ccccc3)CC2)c1)c1ccccc1 (configuration not stated)	nt	-25.2	-71.2*	-9.6%	-19.6%
